The supplement of paper PMC4894684
Structures can show the parent of a compound that is named as a salt. ± gives the standard deviation of the averaged measurements.

What follows are compounds tested on Toxoplasma gondii RH (in HFF) (assay: parasite growth relative to the screen mean (all compounds = 100%); higher = less inhibition of parasite growth). Settings: 5 µM; 72 h; oxygen 21 %.
Procedure, shortened: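 Confluent human foreskin fibroblasts in 96-well plates received library compounds by pin transfer at 5 µM final, taken from 10 mM DMSO stocks. Within 2 h the cells were infected with RH β-Gal–GFP Toxoplasma at MOI 1:5 and cultured 72 h at 21% O2. A CPRG β-Gal assay read against in-plate standard curves gave parasite number, and growth is stated relative to the screen mean, where all compounds = 100%, averaged across two screens.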

Compound | parasite growth [%]
O=C1Nc2ccccc2C2(CCN(CCc3ccc(C(F)(F)F)cc3)CC2)O1 | 99.9 ± 20
c1ccc(CCCCN2CCC(c3ccccc3)CC2)cc1 [4-PPBP maleate] | 82.8 ± 5.3
Cc1[nH]c2ccc(O)cc2c1CCN [2-Methyl-5-hydroxytryptamine hydrochloride] | 139 ± 37
Cc1ccc2c(c1)C1(CCN(CCc3nc(-c4ccccc4)oc3C)CC1)OC(=O)N2 | 96.7 ± 3.8
CN1C(=O)CCS(=O)(=O)C1c1ccc(Cl)cc1 (centres undefined) [Chlormezanone] | 145 ± 22
NC(C(=O)O)c1nn[nH]n1 (racemic) [(RS)-(Tetrazol-5-yl)glycine] | 146 ± 30
NCC(O)c1ccc(O)cc1 (centres undefined) [Octopamine hydrochloride] | 76.6 ± 12
COC(=O)[C@@H](N)CCCNC(=N)N[N+](=O)[O-] [L-NAME hydrochloride] | 81.5 ± 24
C[C@H]1CCC/C=C/[C@@H]2C[C@H](O)C[C@H]2[C@H](O)/C=C/C(=O)O1 [Brefeldin A] | < 0
CC12NC(Cc3ccccc31)c1ccccc12 (single isomer, unassigned; (+)) [(+)-MK 801 maleate] | 123 ± 15
c1ccc(C2CNCc3ccccc32)cc1 (centres undefined) [4-Phenyl-1,2,3,4-tetrahydroisoquinoline hydrochloride] | 98.2 ± 12
CC(=O)N1CC[N+](C)(C)CC1 [4-Acetyl-1,1-dimethylpiperazinium iodide] | 130 ± 13
C[N+]1(C)CCc2cc3c(cc2C1C1OC(=O)c2c1ccc1c2OCO1)OCO3 (single isomer, unassigned; (-)) [(-)-Bicuculline methobromide] | 131 ± 20
Cc1onc(O)c1C[C@H](N)C(=O)O | 113 ± 34
C[C@H](N)Cc1cnc[nH]1 [(S)-(+)-a-Methylhistamine dihydrobromide] | 113 ± 11
NC1(c2ccccc2Cl)CCCCC1=O (centres undefined) [Norketamine hydrochloride] | 86.9 ± 27
CN1C[C@H](CNC(=O)OCc2ccccc2)C[C@@H]2c3cccc4c3c(cn4C)C[C@H]21 [Metergoline] | 71 ± 0.52
OC1CCCCC1N1CCC(c2ccccc2)CC1 (racemic) [(±)-Vesamicol hydrochloride] | 100 ± 8.3
O=C1Nc2cc(Cl)c(Cl)cc2N2CCNCC12 (centres undefined) | 176 ± 7.8
O=Cc1cn(Cc2ccc(Cl)cc2)c2ccccc12 [Oncrasin 1] | 113 ± 44

Compound | parasite growth [%]
O=C1CSC(c2ccccc2Cl)c2cc(Cl)ccc2N1 (centres undefined) | 153 ± 4.7
C=CCN1CC[C@]2(C)c3cc(O)ccc3C[C@H]1C2C (single isomer, unassigned; (+)) | 97.7 ± 5.9
COC(=O)/C=C/C(=O)N[C@@H]1CC[C@@]2(O)[C@H]3Cc4ccc(O)c5c4[C@@]2(CCN3CC2CC2)[C@H]1O5 [β-Funaltrexamine hydrochloride] | 74.5 ± 28
N.N.[Cl][Pt][Cl] [Cisplatin] | 144 ± 80
c1ccc2c(c1)OCC(C1=NCCN1)O2 (centres undefined) [Idazoxan hydrochloride] | 111 ± 8.1
O=[N+]([O-])c1cc(O)c(O)c([N+](=O)[O-])c1 | 80.4 ± 42
Cc1nnc2n1-c1sc(CCC(=O)N3CCOCC3)cc1C(c1ccccc1Cl)=NC2 | 132 ± 22
O=C(O)c1nn(Cc2ccc(Cl)cc2Cl)c2ccccc12 [Lonidamine] | 77.9 ± 20
N[C@@]1(C(=O)O)CC[C@@H](C(=O)O)C1 | 111 ± 27
C/C(O)=C(\C#N)C(=O)Nc1cc(Br)ccc1Br | 130 ± 7.2
O=C1CCCN1CC#CCN1CCCC1 [Oxotremorine sesquifumarate] | 92 ± 32
COc1ccc(CCN2CCC(Nc3nc4ccccc4n3Cc3ccc(F)cc3)CC2)cc1 [Astemizole] | < 0
Cc1ccc(C[N+](C)(C)C)o1 [5-Methylfurmethiodide] | 100 ± 6.6
CC(=O)N(C)c1cccc(-c2ccnc3c(C(=O)c4cccs4)cnn23)c1 [Indiplon] | 79.5 ± 17
BrC1C(Br)C(Br)C(Br)C(Br)C1Br (centres undefined) [1,2,3,4,5,6-Hexabromocyclohexane] | 112 ± 29
CC[C@@]1(O)C(=O)OCc2c1cc1n(c2=O)Cc2cc3ccccc3nc2-1 [Camptothecin] | 181 ± 36
NCC(CS(=O)(=O)O)c1ccc(Cl)cc1 (centres undefined) [Saclofen] | 114 ± 24
Cc1nnc2ccc(-c3cccc(C(F)(F)F)c3)nn12 | 126 ± 14
O=C1C2CCN(CC2)C1(CO)CO | 144 ± 4
